# Data: the supplement of paper PMC8728848
# About 410 targets per protein were measured; listed, in parts, are those with the strongest signals and a random draw of the rest.
# Tests used:
# Experiment in all cases: glycan array binding signal (z-score within array); higher = stronger binding
# Conditions in all cases: glycan notation: IUPAC condensed, linker removed
# [1] = biological target: Gal6S(b1-4)Glc6S
# Method in brief: (§1)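 Negative Z-scores can be read as non-binding. The Z-score is calculated within each array and then averaged across arrays of one protein sequence at different concentrations or buffers and across linkers. Arrays, 3228 in all, were curated from the Consortium for Functional Glycomics database and kept only where the protein sequence was available.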
# [2] = biological target: Gal6S(b1-4)GlcNAc6S
# Method in brief: as §1
# [3] = biological target: GalNAc(b1-4)GlcNAc6S
# Method in brief: as §1
# [4] = biological target: GlcNAc(a1-4)Gal(b1-4)GlcNAc
# Method in brief: as §1
# [5] = biological target: GlcNAc(a1-6)Gal(b1-4)GlcNAc
# Method in brief: as §1
# [6] = biological target: GlcNAc(b1-3)Fuc
# Method in brief: as §1
# [7] = biological target: GlcNAc(b1-3)Gal(b1-4)Glc
# Method in brief: as §1
# [8] = biological target: GlcNAc(b1-3)Gal(b1-4)GlcNAc(b1-2)[GlcNAc(b1-3)Gal(b1-4)GlcNAc(b1-6)]Man(a1-6)[GlcNAc(b1-3)Gal(b1-4)GlcNAc(b1-2)Man(a1-3)]Man(b1-4)GlcNAc(b1-4)GlcNAc
# Method in brief: as §1
# [9] = biological target: GlcNAc(b1-3)Gal(b1-4)GlcNAc(b1-3)Gal(b1-4)GlcNAc(b1-2)Man(a1-3)[GlcNAc(b1-3)Gal(b1-4)GlcNAc(b1-3)Gal(b1-4)GlcNAc(b1-2)Man(a1-6)]Man(b1-4)GlcNAc(b1-4)[Fuc(a1-6)]GlcNAc
# Method in brief: as §1
# [10] = biological target: GlcNAc(b1-3)Gal(b1-4)GlcNAc(b1-3)Gal(b1-4)GlcNAc(b1-3)Gal(b1-4)GlcNAc(b1-2)[GlcNAc(b1-3)Gal(b1-4)GlcNAc(b1-3)Gal(b1-4)GlcNAc(b1-3)Gal(b1-4)GlcNAc(b1-6)]Man(a1-6)[GlcNAc(b1-3)Gal(b1-4)GlcNAc(b1-3)Gal(b1-4)GlcNAc(b1-3)Gal(b1-4)GlcNAc(b1-2)Man(a1-3)]Man(b1-4)GlcNAc(b1-4)[Fuc(a1-6)]GlcNAc
# Method in brief: as §1
# [11] = biological target: GlcNAc(b1-3)Gal(b1-4)GlcNAc(b1-3)Gal(b1-4)GlcNAc(b1-3)Gal(b1-4)GlcNAc(b1-3)Gal(b1-4)GlcNAc(b1-2)[GlcNAc(b1-3)Gal(b1-4)GlcNAc(b1-3)Gal(b1-4)GlcNAc(b1-3)Gal(b1-4)GlcNAc(b1-3)Gal(b1-4)GlcNAc(b1-6)]Man(a1-6)[GlcNAc(b1-3)Gal(b1-4)GlcNAc(b1-3)Gal(b1-4)GlcNAc(b1-3)Gal(b1-4)GlcNAc(b1-3)Gal(b1-4)GlcNAc(b1-2)Man(a1-3)]Man(b1-4)GlcNAc(b1-4)[Fuc(a1-6)]GlcNAc
# Method in brief: as §1
# [12] = biological target: GlcNAc(b1-3)Gal(b1-4)GlcNAc(b1-6)[GlcNAc(b1-3)Gal(b1-3)]GalNAc
# Method in brief: as §1
# [13] = biological target: Man(a1-2)Man(a1-2)Man(a1-6)[Man(a1-3)]Man
# Method in brief: as §1
# [14] = biological target: Man(a1-3)[Man(a1-6)]Man(a1-6)[Man(a1-3)]Man
# Method in brief: as §1
# [15] = biological target: Neu5Ac(a2-3)Gal
# Method in brief: as §1
# [16] = biological target: Neu5Ac(a2-3)Gal(b1-3)GalNAc(b1-4)[Neu5Ac(a2-8)Neu5Ac(a2-3)]Gal(b1-4)Glc
# Method in brief: as §1
# [17] = biological target: Neu5Ac(a2-3)Gal(b1-3)GlcNAc(b1-2)Man
# Method in brief: as §1
# [18] = biological target: Neu5Ac(a2-3)Gal(b1-4)GlcNAc(b1-3)Gal(b1-4)GlcNAc(b1-3)GalNAc
# Method in brief: as §1
# [19] = biological target: Neu5Ac(a2-3)Gal(b1-4)GlcNAc(b1-3)GalNAc
# Method in brief: as §1
# [20] = biological target: Neu5Ac(a2-3)Gal(b1-4)[Fuc(a1-3)]GlcNAc
# Method in brief: as §1
# [21] = biological target: Neu5Ac(a2-6)Gal(b1-4)GlcNAc
# Method in brief: as §1
# [22] = biological target: Neu5Ac(a2-6)Gal(b1-4)GlcNAc(b1-2)Man(a1-3)Man(b1-4)GlcNAc(b1-4)GlcNAc
# Method in brief: as §1
# [23] = biological target: Neu5Ac(a2-6)Gal(b1-4)GlcNAc(b1-2)Man(a1-6)[Man(a1-3)]Man(b1-4)GlcNAc(b1-4)GlcNAc
# Method in brief: as §1
# [24] = biological target: Neu5Ac(a2-6)Gal(b1-4)GlcNAc(b1-3)GalNAc
# Method in brief: as §1
# [25] = biological target: Neu5Ac(a2-8)Neu5Ac(a2-3)[Gal(b1-3)GalNAc(b1-4)]Gal(b1-4)Glc
# Method in brief: as §1
# [26] = biological target: Neu5Ac(a2-8)Neu5Gc(a2-3)Gal(b1-4)GlcNAc
# Method in brief: as §1
# [27] = biological target: Neu5Ac(b2-6)GalNAc
# Method in brief: as §1
binder,measurement,setting,value
PX9961M-bvu-482-23-482 (Bacteroides vulgatus) (protein) WLDLAPSTQVDTETSINVLSDIEFTLNGIYSTMQSSDAYSGRLVYYGDVTGDDMQAVSSTKRTGNYYRFNFTKDNGPSSHWSYLYSIIQNCNLILMNVDKLSIDEDETEYKNDLKGQALAIRGMALFDLTRIFGYPYLKDNGASLGVPIVKELSTIDSKPARNTVAECYTEIISDLKNSTELLSGDFNKGKVNRWAAMTLLSRVYLYKGEYNEALTMAENAIKGAEKEGYALWTNEEYPTAWGNDASASNPGEILFEIVNLTTDSPGKESMGYLNSYNGYDDMCITCSFYQLLKKDPKDVRLKILSFDKKYYAYVNKYQPQQGENITDANIPLIRLSEAYLNAAEAAVQTGDNAKAVKYLNSIVQRANPENSVEGKTLTLENVLDERRKELVAEGHRMYDVIRNGMTVKRIDVKDSDINKTKHNTAYMEYDWNFHKILLPIPKKEMDANPNMKQNPGYVD,glycan array binding signal (z-score),[1],-0.529
same,glycan array binding signal (z-score),[2],-0.084
same,glycan array binding signal (z-score),[3],-0.209
same,glycan array binding signal (z-score),[4],-0.43
same,glycan array binding signal (z-score),[5],-0.826
same,glycan array binding signal (z-score),[6],0.451
same,glycan array binding signal (z-score),[7],-0.369
same,glycan array binding signal (z-score),[8],-0.33
same,glycan array binding signal (z-score),[9],0.761
same,glycan array binding signal (z-score),[10],1.99
same,glycan array binding signal (z-score),[11],1.58
same,glycan array binding signal (z-score),[12],0.464
same,glycan array binding signal (z-score),[13],0.455
same,glycan array binding signal (z-score),[14],2.74
same,glycan array binding signal (z-score),[15],-0.037
same,glycan array binding signal (z-score),[16],0.996
same,glycan array binding signal (z-score),[17],0.535
same,glycan array binding signal (z-score),[18],-0.629
same,glycan array binding signal (z-score),[19],0.638
same,glycan array binding signal (z-score),[20],-0.48
same,glycan array binding signal (z-score),[21],0.329
same,glycan array binding signal (z-score),[22],-0.834
same,glycan array binding signal (z-score),[23],0.152
same,glycan array binding signal (z-score),[24],-0.573
same,glycan array binding signal (z-score),[25],-0.531
same,glycan array binding signal (z-score),[26],18
same,glycan array binding signal (z-score),[27],-0.083
